Results published in PubChem BioAssay (NCI).
Compounds without any hit were thinned out: in the full panel of roughly 79,000, 15% have a hit. Values without a mark were called inactive. The source made the active and inactive calls. No stated cut-off is given here; in the data, active means growth inhibition above about 70%; inactive means the rest.

Legend:
[1] = NCI Yeast Anticancer Drug Screen. Data for the rad52 strain (AID 147);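 further: 0% = growth of vehicle-treated control cultures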; settings: S. cerevisiae rad52 mutant growth inhibition, active compounds read high
In short: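 Here a repair-compromised yeast strain receives each compound; its growth is then quantified and normalised to vehicle-only controls.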

[2] = NCI Yeast Anticancer Drug Screen. Data for the wt1 strain (AID 149);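 further: 0% = growth of vehicle-treated wt1 cultures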; settings: S. cerevisiae wt1 strain (SPY 50644) growth inhibition, active compounds read high
In short: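 wt1 yeast, compound-treated; % growth inhibition vs vehicle control.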

[3] = NCI Yeast Anticancer Drug Screen. Data for the rad50EPP+ strain (AID 151);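 further: 0% = growth of vehicle-treated control cultures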; settings: S. cerevisiae rad50 mutant strain, active compounds read high
In short: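 Read-out is yeast growth inhibition relative to vehicle; cells used were the rad50EPP+ strain.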

[4] = NCI Yeast Anticancer Drug Screen. Data for the mgt1 strain (AID 153); settings: S. cerevisiae mgt1 mutant growth inhibition, active compounds read high
In short: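 Measured: inhibition of mgt1 yeast growth by compound, normalized to vehicle-treated cultures.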

[5] = NCI Yeast Anticancer Drug Screen. Data for the rad50 strain (AID 155);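 further: 0% = growth of vehicle-only cultures of the same strain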; settings: S. cerevisiae rad50 strain growth inhibition, active compounds read high
In short: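 Genetically altered yeast (DNA repair pathway); compound treatment; growth inhibition vs vehicle ctrl.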

[6] = NCI Yeast Anticancer Drug Screen. Data for the mec2-1 strain (AID 157); settings: S. cerevisiae mec2-1 strain, active compounds read high
In short: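 Using mec2-1 yeast: add compound, measure growth, express inhibition versus vehicle-treated cultures.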

[7] = NCI Yeast Anticancer Drug Screen. Data for the rad14 strain (AID 159);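 further: 0% = growth of vehicle-treated control cultures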; settings: S. cerevisiae rad14 strain growth inhibition, active compounds read high
In short: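 Test compounds were applied to a repair-deficient yeast strain. Its growth was then compared with that of cultures given vehicle alone, and inhibition was expressed relative to those controls.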

[8] = NCI Yeast Anticancer Drug Screen. Data for the sgs1 mgt1 strain (AID 161);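 further: 0% = growth of cultures given vehicle only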; settings: S. cerevisiae sgs1 mgt1 strain, active compounds read high
In short: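 Yeast cells carrying a defined DNA-repair defect were exposed to test compounds. Growth inhibition was measured relative to vehicle-treated controls.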

[9] = NCI Yeast Anticancer Drug Screen. Data for the CLN2oe strain (AID 163);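 further: 0% = growth of vehicle-only control cultures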; settings: S. cerevisiae CLN2oe strain, active compounds read high
In short: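 Whole-cell yeast growth assay. A strain engineered for altered cell-cycle control received compound, and inhibition relative to vehicle-treated cultures was recorded.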

[10] = NCI Yeast Anticancer Drug Screen. Data for the cln2 rad14 strain (AID 165);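 further: 0% = growth equal to vehicle treated cultures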; settings: S. cerevisiae cln2 rad14 strain, active compounds read high
In short: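 Yeast strain cln2 rad14, bearing defects in cell cycle control and DNA repair, serves as the test system; values reflect growth inhibition compared with vehicle.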

[11] = NCI Yeast Anticancer Drug Screen. Data for the bub3 strain (AID 167); settings: S. cerevisiae bub3 mutant strain, active compounds read high
In short: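 Yeast carrying a defined mutation is treated with each compound, and growth is compared with that of vehicle-exposed cells to give inhibition.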

[12] = NCI Yeast Anticancer Drug Screen. Data for the wt2 strain (AID 169);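 further: 0% = growth of vehicle-treated yeast cultures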; settings: S. cerevisiae wt2 strain growth inhibition, active compounds read high
In short: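 Treated yeast vs. vehicle-treated yeast: growth inhibition determined.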

[13] = NCI Yeast Anticancer Drug Screen. Data for the sgs1 strain (AID 173);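 further: 0% = growth of vehicle-only control cultures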; settings: S. cerevisiae sgs1 mutant, active compounds read high
In short: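 A genetically defined yeast mutant is incubated with the test compound, and its growth is compared to that of the same strain given vehicle.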

[14] = NCI Yeast Anticancer Drug Screen. Data for the mlh1 rad18 strain (AID 175); settings: S. cerevisiae mlh1 rad18 strain growth inhibition, active compounds read high
In short: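 Steps: expose repair-defective yeast to compound; measure growth; express inhibition against vehicle-treated controls.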

[15] = NCI Yeast Anticancer Drug Screen. Data for the rad18 strain (AID 177); settings: S. cerevisiae rad18 mutant growth inhibition, active compounds read high
In short: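 Measured value is growth inhibition of a yeast strain bearing a DNA repair alteration, referenced to vehicle-treated cells.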

[16] = NCI Yeast Anticancer Drug Screen. Data for the mlh1 strain (AID 171);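 further: 0% = growth of vehicle-treated control cultures of the same strain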; settings: S. cerevisiae mlh1 strain growth inhibition, active compounds read high
In short: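 A yeast strain with a defined genetic lesion serves as the test organism. Cultures receive compound or vehicle, and growth is measured.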

[17] = at 5.0 µM (retest, dose inferred, filed as 0.5)
[18] = at 50.0 µM (retest, dose inferred, filed as 5.0)

COc1cccc(C(NC2=NCCC=N2)c2cc3c(cc2O)OCO3)c1O (stereo not drawn)
growth inhibition ([1]; at 1.2 µM): -1%
growth inhibition ([1]; at 3.7 µM): 2%
growth inhibition ([1]; at 11.0 µM): 21%
growth inhibition ([1]; at 33.0 µM): 56%
growth inhibition ([1]; at 100.0 µM): 66%
growth inhibition ([2]; at 1.2 µM): -2%
growth inhibition ([2]; at 3.7 µM): -4%
growth inhibition ([2]; at 11.0 µM): 2%
growth inhibition ([2]; at 33.0 µM): 5%
growth inhibition ([2]; at 100.0 µM): 8%
growth inhibition ([3]; at 1.2 µM): -9%
growth inhibition ([3]; at 3.7 µM): -9%
growth inhibition ([3]; at 11.0 µM): -4%
growth inhibition ([3]; at 33.0 µM): 6%
growth inhibition ([3]; at 100.0 µM): 9%
growth inhibition ([4]; at 1.2 µM): -1%
growth inhibition ([4]; at 3.7 µM): -5%
growth inhibition ([4]; at 11.0 µM): 12%
growth inhibition ([4]; at 33.0 µM): -22%
growth inhibition ([4]; at 100.0 µM): 10%
growth inhibition ([5]; at 1.2 µM): -1%
growth inhibition ([5]; at 3.7 µM): -1%
growth inhibition [5, 17]: -11%
growth inhibition ([5]; at 11.0 µM): -36%
growth inhibition ([5]; at 33.0 µM): 26%
growth inhibition [5, 18]: 72% (active)
growth inhibition ([5]; at 50.0 µM): 41.8%
growth inhibition ([5]; at 100.0 µM): 39%
growth inhibition ([6]; at 1.2 µM): 1%
growth inhibition ([6]; at 3.7 µM): -3%
growth inhibition [6, 17]: -20%
growth inhibition ([6]; at 11.0 µM): 7%
growth inhibition ([6]; at 33.0 µM): 15%
growth inhibition [6, 18]: 61%
growth inhibition ([6]; at 50.0 µM): 23.6%
growth inhibition ([6]; at 100.0 µM): 22%
growth inhibition ([7]; at 1.2 µM): 6%
growth inhibition ([7]; at 3.7 µM): 5%
growth inhibition ([7]; at 11.0 µM): 8%
growth inhibition ([7]; at 33.0 µM): 12%
growth inhibition ([7]; at 100.0 µM): 29%
growth inhibition [8, 17]: -47%
growth inhibition [8, 18]: 77% (active)
growth inhibition ([8]; at 50.0 µM): 72.3% (active)
growth inhibition ([9]; at 1.2 µM): -2%
growth inhibition ([9]; at 3.7 µM): -8%
growth inhibition ([9]; at 11.0 µM): -1%
growth inhibition ([9]; at 33.0 µM): 4%
growth inhibition ([9]; at 100.0 µM): 21%
growth inhibition [10, 17]: 26%
growth inhibition [10, 18]: 13%
growth inhibition ([10]; at 50.0 µM): 44.6%
growth inhibition ([11]; at 1.2 µM): -9%
growth inhibition ([11]; at 3.7 µM): -3%
growth inhibition [11, 17]: -57%
growth inhibition ([11]; at 11.0 µM): -3%
growth inhibition ([11]; at 33.0 µM): -1%
growth inhibition [11, 18]: 73% (active)
growth inhibition ([11]; at 50.0 µM): 37.5%
growth inhibition ([11]; at 100.0 µM): 5%
growth inhibition ([12]; at 1.2 µM): 0%
growth inhibition ([12]; at 3.7 µM): 1%
growth inhibition ([12]; at 11.0 µM): 5%
growth inhibition ([12]; at 33.0 µM): 18%
growth inhibition ([12]; at 100.0 µM): 25%
growth inhibition ([13]; at 1.2 µM): 4%
growth inhibition ([13]; at 3.7 µM): 6%
growth inhibition ([13]; at 11.0 µM): 21%
growth inhibition ([13]; at 33.0 µM): 46%
growth inhibition ([13]; at 100.0 µM): 57%
growth inhibition [14, 17]: -31%
growth inhibition [14, 18]: 72% (active)
growth inhibition ([14]; at 50.0 µM): 49.2%
growth inhibition ([15]; at 1.2 µM): -2%
growth inhibition ([15]; at 3.7 µM): 0%
growth inhibition ([15]; at 11.0 µM): 9%
growth inhibition ([15]; at 33.0 µM): 23%
growth inhibition ([15]; at 100.0 µM): 56%

O=c1[nH]c2c([N+](=O)[O-])cccc2c2ccccc12
growth inhibition ([1]; at 1.2 µM): -1%
growth inhibition ([1]; at 3.7 µM): 0%
growth inhibition ([1]; at 11.0 µM): 6%
growth inhibition ([1]; at 33.0 µM): 40%
growth inhibition ([1]; at 100.0 µM): 89% (active)
growth inhibition ([2]; at 1.2 µM): -3%
growth inhibition ([2]; at 3.7 µM): -2%
growth inhibition ([2]; at 11.0 µM): -2%
growth inhibition ([2]; at 33.0 µM): 5%
growth inhibition ([2]; at 100.0 µM): 73% (active)
growth inhibition ([3]; at 1.2 µM): 5%
growth inhibition ([3]; at 3.7 µM): 12%
growth inhibition ([3]; at 11.0 µM): 26%
growth inhibition ([3]; at 33.0 µM): 52%
growth inhibition ([3]; at 100.0 µM): 76% (active)
growth inhibition ([4]; at 1.2 µM): -4%
growth inhibition ([4]; at 3.7 µM): -3%
growth inhibition ([4]; at 11.0 µM): -3%
growth inhibition ([4]; at 33.0 µM): 19%
growth inhibition ([4]; at 100.0 µM): 90% (active)
growth inhibition ([5]; at 1.2 µM): 2%
growth inhibition ([5]; at 3.7 µM): -42%
growth inhibition [5, 17]: 7%
growth inhibition ([5]; at 11.0 µM): 33%
growth inhibition ([5]; at 33.0 µM): 53%
growth inhibition [5, 18]: 80% (active)
growth inhibition ([5]; at 50.0 µM): 96.2% (active)
growth inhibition ([5]; at 100.0 µM): 95% (active)
growth inhibition ([6]; at 1.2 µM): 0%
growth inhibition ([6]; at 3.7 µM): 0%
growth inhibition [6, 17]: 4%
growth inhibition ([6]; at 11.0 µM): 3%
growth inhibition ([6]; at 33.0 µM): 17%
growth inhibition [6, 18]: 52%
growth inhibition ([6]; at 50.0 µM): 96% (active)
growth inhibition ([6]; at 100.0 µM): 89% (active)
growth inhibition ([7]; at 1.2 µM): 2%
growth inhibition ([7]; at 3.7 µM): 5%
growth inhibition ([7]; at 11.0 µM): 12%
growth inhibition ([7]; at 33.0 µM): 24%
growth inhibition ([7]; at 100.0 µM): 86% (active)
growth inhibition [8, 17]: 2%
growth inhibition [8, 18]: 51%
growth inhibition ([8]; at 50.0 µM): 96.8% (active)
growth inhibition [10, 17]: -13%
growth inhibition [10, 18]: 11%
growth inhibition ([10]; at 50.0 µM): 93% (active)
growth inhibition ([11]; at 1.2 µM): -4%
growth inhibition ([11]; at 3.7 µM): -6%
growth inhibition [11, 17]: 3%
growth inhibition ([11]; at 11.0 µM): 0%
growth inhibition ([11]; at 33.0 µM): 28%
growth inhibition [11, 18]: 72% (active)
growth inhibition ([11]; at 50.0 µM): 95% (active)
growth inhibition ([11]; at 100.0 µM): 90% (active)
growth inhibition ([12]; at 1.2 µM): -2%
growth inhibition ([12]; at 3.7 µM): 6%
growth inhibition ([12]; at 11.0 µM): -1%
growth inhibition ([12]; at 33.0 µM): 12%
growth inhibition ([12]; at 100.0 µM): 84% (active)
growth inhibition ([16]; at 1.2 µM): -2%
growth inhibition ([16]; at 3.7 µM): -2%
growth inhibition ([16]; at 11.0 µM): 0%
growth inhibition ([16]; at 33.0 µM): 18%
growth inhibition ([16]; at 100.0 µM): 88% (active)
growth inhibition ([13]; at 1.2 µM): -2%
growth inhibition ([13]; at 3.7 µM): 0%
growth inhibition ([13]; at 11.0 µM): 7%
growth inhibition ([13]; at 33.0 µM): 40%
growth inhibition ([13]; at 100.0 µM): 90% (active)
growth inhibition ([15]; at 1.2 µM): 3%
growth inhibition ([15]; at 3.7 µM): 9%
growth inhibition ([15]; at 11.0 µM): 26%
growth inhibition ([15]; at 33.0 µM): 73% (active)
growth inhibition ([15]; at 100.0 µM): 96% (active)
